Hits are enriched below; roughly 3.6% of the tested compounds scored in any of these assays.
PMP22 txn prim = PMP22 gene transcription modulation. S16 Pmp22-F2sN Schwann cells, FLuc/NLuc coincidence luminescence, 24 h. Potency, µM (doses to about 57.5 µM), hits mostly inhibitors. 43,000 tested, 2% active. AID 1508649; active means clear falling dose curves in both reporters; inconclusive means both reporters move, but less clearly or upward; inactive means either reporter flat; the % is the NLuc reporter signal
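Schwann cells carrying the coincidence reporter were exposed to library compounds for 24 h at 37C, then lysed and read for FLuc and, after quenching, NLuc luminescence on a CCD imager.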
SKOV3 invasion = ovarian cancer metastasis inhibition, 3D TME model; SKOV3ip1-GFP adhesion/invasion on 3D omental model, fluorescence; Potency, µM (top dose mostly 45.8 µM), most hits filed as inhibitors; 46,000 tested, 0.1% active; further: nearly all actives have a fitted effect of over 65% in size
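Primary human omental fibroblast/mesothelial 3D culture pre-formed 48 h. SKOV3ip1-GFP cells added with compounds (0.36-46 umol/L), incubated 2 h RT/16 h 37 C, fixed; GFP cells quantified at 488/509 nm.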
HTT promoter inh = inhibitors of huntingtin promoter activity. HEK293 HTT promoter firefly luciferase reporter, 24 h. Potency, µM (highest dose often 57.5 µM), most hits filed as inhibitors. 48,000 tested, 0.93% active. AID 1508623; further: nearly all actives have a fitted effect of over 50% in size
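Firefly luciferase readout (Dual-Glo, 10 min RT) after 24 h, 37 °C compound exposure (final up to 57.5 uM) of HEK293 reporter cells cultured 24 h beforehand; PTC124 at 50 uM final as control inhibitor; activity scaled vehicle 0%, zero RLU -100%.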
mTORC1 inh = reduces mTORC1 signaling in Tsc2 and p53 null MEF cells; Potency, µM (series often up to 38.3 µM), hits mostly inhibitors; 44,000 tested, 0.78% active; Tsc2-/- p53-/- MEF, phospho-rpS6 immunofluorescence/PI, 24 h; further: nearly all actives have a fitted effect of over 50% in size
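Readout is phospho-S6 Alexa 488 signal normalized to PI per well, reported as % active cells with thresholds set from rapamycin (7.5 nM) and DMSO controls. Cells: Tsc2-/-, p53-/- MEFs, 24 hrs compound at 37 C; PI cell number serves as viability.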
HTT-AS act = activates huntingtin-antisense promoter activity | 48,000 tested, 0.24% active | AID 1508624 | Potency, µM (titrated, usually from 57.5 µM), hits mostly activators | HEK293 HTT-AS promoter firefly luciferase reporter, 24 h; response scale: percent change from vehicle, -100% = no light; further: nearly all actives have a fitted effect of over 55% in size
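Luminescence was read after Dual-Glo reagent and a 10 min room-temperature incubation. Values were normalized to vehicle (0% activity) and zero RLU (-100% activity). Reporter HEK293 cells had been exposed to compounds (up to 57.5 uM final) for 24 h.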
S16 F2sN tox = cytotoxicity in S16 Pmp22-F2sN Schwann cells; S16 Pmp22-F2sN Schwann cells viability, CellTiter-Glo, 24 h; Potency, µM (series often up to 57.5 µM), most hits filed as cytotoxic; 43,000 tested, 0.48% active; further: nearly all actives have a fitted effect of over 65% in size
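Rat S16 Schwann reporter line, 24 h treatment with library compounds delivered at 23 nL per well. Cell viability by CellTiter-Glo luminescence.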
NLuc saturating = NanoLuc enzyme inhibition artifact for PMP22 screen. shares compounds with PMP22 txn prim. Secreted NLuc enzyme (filtered S16 cell medium), Nano-Glo luminescence. Potency, µM (highest dose often 57.5 µM), usual class: inhibitors. 690 tested, 4% active
NLuc Km counter = inhibits NanoLuc under Km conditions, PMP22 counter-screen. 690 tested, 5% active. secreted NLuc enzyme, coelenterazine luminescence, Km conditions. shares compounds with PMP22 txn prim. Potency, µM (series often up to 57.5 µM), usual class: inhibitors
FLuc counter = inhibits firefly luciferase, PMP22 counter-screen. shares compounds with PMP22 txn prim. purified P. pyralis FLuc, luminescence, 10 min. Potency, µM (titrated, usually from 57.5 µM), usual class: inhibitors. 690 tested, under 10 active. AID 1508640
Target sequence (P08659 whole entry, looked up): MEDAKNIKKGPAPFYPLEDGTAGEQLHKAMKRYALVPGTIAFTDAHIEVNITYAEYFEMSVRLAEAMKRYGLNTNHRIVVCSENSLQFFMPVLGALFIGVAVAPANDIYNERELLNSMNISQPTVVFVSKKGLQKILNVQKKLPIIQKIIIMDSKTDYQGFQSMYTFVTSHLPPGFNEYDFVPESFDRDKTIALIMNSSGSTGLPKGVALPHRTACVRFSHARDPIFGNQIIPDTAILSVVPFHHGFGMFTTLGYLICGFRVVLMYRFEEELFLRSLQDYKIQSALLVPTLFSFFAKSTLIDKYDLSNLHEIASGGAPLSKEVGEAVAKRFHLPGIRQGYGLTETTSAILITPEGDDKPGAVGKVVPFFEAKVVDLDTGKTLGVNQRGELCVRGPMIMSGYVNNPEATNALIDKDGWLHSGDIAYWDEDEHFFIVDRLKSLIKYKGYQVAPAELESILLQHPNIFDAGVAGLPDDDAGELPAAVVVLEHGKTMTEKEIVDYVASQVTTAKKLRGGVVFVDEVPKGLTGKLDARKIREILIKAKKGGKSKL
S16 F2sN tox cnf = confirmation of cytotoxicity in S16 Pmp22-F2sN Schwann cells (luciferase reporters placed in the Pmp22 gene). shares compounds with PMP22 txn prim. S16 Schwann cells viability, CellTiter-Glo ATP luminescence, 24 h. Potency, µM (doses to about 57.5 µM), most hits filed as cytotoxic. 690 tested, 7% active
PMP22 txn conf = PMP22 transcription modulation, confirmatory; shares compounds with PMP22 txn prim; S16 Schwann cells Pmp22-F2sN, dual luciferase, 24 h; Potency, µM (doses to about 57.5 µM), usual class: inhibitors; 690 tested, 22% active; AID 1508646; active means clear falling dose curves in both reporters; inconclusive means both reporters move, but less clearly or upward; inactive means either reporter flat; the % is the FLuc reporter signal
PMP22 HiBiT cnf = confirmation of modulators of rat PMP22 protein expression. shares compounds with PMP22 txn prim. S16 Schwann cells Pmp22-HiBiT, luminescence, 48 h. Potency, µM (highest dose often 27.9 µM), most hits filed as inhibitors. 95 tested, under 10 active
Target sequence (P25094 whole entry, looked up): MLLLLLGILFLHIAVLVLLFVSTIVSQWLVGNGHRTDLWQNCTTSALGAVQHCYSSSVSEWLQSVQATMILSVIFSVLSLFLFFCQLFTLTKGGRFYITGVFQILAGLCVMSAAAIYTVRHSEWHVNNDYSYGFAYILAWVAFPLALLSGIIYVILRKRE
Hits are given with their value. Unless noted, the call rests on the fitted dose curve; in most records, active means well fitted curve in the direction sought with a large enough effect; inconclusive means small, poorly fitted or top-dose-only effect, or another doubt; inactive means no such curve, though single readings can be large; an effect the other way counts as inactive or inconclusive.

`COc1ccccc1Nc1nn2c(=O)c3ccc(C(=O)Nc4ccc(F)cc4)cc3nc2s1` gave PMP22 txn prim 3µM, SKOV3 invasion inactive, HTT promoter inh inactive, mTORC1 inh inactive, HTT-AS act inactive, S16 F2sN tox inactive, NLuc saturating inactive, NLuc Km counter inactive, FLuc counter inactive, S16 F2sN tox cnf 14µM, PMP22 txn conf 5.8µM and PMP22 HiBiT cnf inconclusive.
`COc1cc(/C=C(\C#N)c2nc3ccccc3[nH]2)ccc1OCc1ccccc1F` gave PMP22 txn prim 12.6µM, SKOV3 invasion inactive, HTT promoter inh inconclusive, mTORC1 inh inactive, HTT-AS act inactive, S16 F2sN tox inactive, NLuc saturating inconclusive, NLuc Km counter inconclusive, FLuc counter inactive, S16 F2sN tox cnf inactive and PMP22 txn conf inconclusive.
CCCc1oc2ccc(NS(=O)(=O)c3ccc(OC)cc3)cc2c1C(=O)OCC was read as PMP22 txn prim 13µM, SKOV3 invasion inactive, HTT promoter inh inconclusive, mTORC1 inh 4.1µM, HTT-AS act inactive, S16 F2sN tox inactive, NLuc saturating inactive, NLuc Km counter inconclusive, FLuc counter inactive, S16 F2sN tox cnf inactive and PMP22 txn conf inactive.
`NC(=O)c1ncn([C@@H]2O[C@H](CO)[C@@H](O)[C@@H]2O)n1` gave SKOV3 invasion inactive, HTT promoter inh inactive and HTT-AS act inactive.
CCCS(=O)(=O)c1ncc(Cl)c(C(=O)Nc2c(C(=O)c3ccccc3)oc3ccccc23)n1 was read as PMP22 txn prim inconclusive, SKOV3 invasion inactive, HTT promoter inh inactive, mTORC1 inh inactive, HTT-AS act inactive and S16 F2sN tox inactive.
Screening COC(=O)c1c(-c2ccc(Cl)cc2)noc1N1CCN(c2ccc(F)cc2)CC1 returned PMP22 txn prim 3.77µM, SKOV3 invasion inactive, HTT promoter inh inactive, mTORC1 inh inactive, HTT-AS act inactive, S16 F2sN tox inactive, NLuc saturating inactive, NLuc Km counter inactive, FLuc counter inactive, S16 F2sN tox cnf inconclusive, PMP22 txn conf 12.9µM and PMP22 HiBiT cnf inactive.
For Clc1cccc(-c2nnnn2Cc2cccnc2)c1Cl the results were SKOV3 invasion inactive, HTT promoter inh inactive and HTT-AS act inactive.
`C=CC[C@@H]1C=C(C)C[C@H](C)C[C@H](OC)[C@H]2O[C@@](O)(C(=O)C(=O)N3CCCC[C@H]3C(=O)O[C@H](C(C)=C[C@@H]3CC[C@H](O)[C@H](OC)C3)[C@@H](C)[C@@H](O)CC1=O)[C@@H](C)C[C@@H]2OC` gave SKOV3 invasion inactive, HTT promoter inh inconclusive and HTT-AS act inactive.
Screening Clc1ccc2ncc(-c3cccc(NC4CNC4)n3)n2c1 returned SKOV3 invasion inactive, HTT promoter inh inactive and HTT-AS act inactive.
CC(C)(C)c1ccc(OCC(=O)NCC2(N3CCOCC3)CCCCC2)cc1 was read as PMP22 txn prim inconclusive, SKOV3 invasion inactive, HTT promoter inh inconclusive, mTORC1 inh inconclusive, HTT-AS act inactive and S16 F2sN tox inconclusive.
CCc1ccc(NC(=O)c2ccc3c(c2)c(C)c(C)n3Cc2ccccc2)cc1 was read as PMP22 txn prim inconclusive, SKOV3 invasion inactive, HTT promoter inh inconclusive, mTORC1 inh inactive, HTT-AS act inactive, S16 F2sN tox inactive, NLuc saturating inactive, NLuc Km counter inactive, FLuc counter inconclusive, S16 F2sN tox cnf inactive and PMP22 txn conf inconclusive.
Cc1cccc(N(C)S(=O)(=O)c2ccc(-c3cc(C)no3)s2)c1 was read as PMP22 txn prim 7.6µM, SKOV3 invasion inactive, HTT promoter inh inconclusive, mTORC1 inh inactive, HTT-AS act inactive, S16 F2sN tox inactive, NLuc saturating inconclusive, NLuc Km counter inconclusive, FLuc counter inactive, S16 F2sN tox cnf inactive and PMP22 txn conf inconclusive.
CCSc1ncc(Cl)c(C(=O)N(Cc2ccccc2)Cc2ccco2)n1 was read as PMP22 txn prim inconclusive, SKOV3 invasion inactive, HTT promoter inh inactive, mTORC1 inh inactive, HTT-AS act inactive and S16 F2sN tox inactive.
`COC(=O)c1c(-c2ccc(Cl)cc2)noc1N1CCN(c2cccc(C(F)(F)F)c2)CC1` gave PMP22 txn prim 5.39µM, SKOV3 invasion inconclusive, HTT promoter inh inactive, mTORC1 inh inconclusive, HTT-AS act inconclusive, S16 F2sN tox inconclusive, NLuc saturating inactive, NLuc Km counter inactive, FLuc counter inactive, S16 F2sN tox cnf inconclusive, PMP22 txn conf 16.3µM and PMP22 HiBiT cnf inactive.
Cc1oc2ncn(CC(C)C)c(=O)c2c1C(=O)NCCc1ccc(Cl)cc1 was read as PMP22 txn prim inconclusive, SKOV3 invasion inactive, HTT promoter inh inconclusive, mTORC1 inh inactive, HTT-AS act inactive and S16 F2sN tox inactive.
For COCCN1Cc2cccc(C(=O)Nc3ccc(Cl)cc3Cl)c2C1=O the results were PMP22 txn prim 18.9µM, SKOV3 invasion inactive, HTT promoter inh inactive, mTORC1 inh inactive, HTT-AS act inactive, S16 F2sN tox inactive, NLuc saturating inconclusive, NLuc Km counter inconclusive, FLuc counter inactive, S16 F2sN tox cnf inactive and PMP22 txn conf inactive.
Screening CCS(=O)(=O)c1cccc(-c2cc(C(=O)NC3CCN(C)CC3)c(C)c3[nH]c4ncc(C)cc4c23)c1 returned SKOV3 invasion inconclusive, HTT promoter inh inconclusive and HTT-AS act inactive.
`O=S(=O)(c1ccc(Cl)cc1)c1nnn2c1nc(NC1CCCCC1)c1sccc12` gave PMP22 txn prim inconclusive, SKOV3 invasion inactive, HTT promoter inh inactive, mTORC1 inh inactive, HTT-AS act inactive and S16 F2sN tox inactive.

Bioassay records as filed in PubChem BioAssay.
